Screening results as filed in PubChem.
HIV Env fusion: blocks HIV Env-driven cell-cell fusion; HeLa-JRFL Env/CEM21 cell fusion, luciferase; inhibition, % at 12.3 µM; 360,000 compounds, 1.1% hits; AID 651610;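 active means mean replicate inhibition score of at least 50 and every replicate individually at or above 50; inconclusive means only one of the two criteria met; inactive means mean below 50 and not all replicates reaching 50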;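 further: 0% = plate neutral controls and 100% = maraviroc near 300 nM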
EWS-Fli inh: inhibitors of EWS/Fli oncoprotein transcriptional activity; 350,000 compounds, 0.67% hits; inhibition, % at 12.6 µM; A673 NR0B1-luciferase reporter, viability-normalised;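 active means mean inhibition of at least 50% after viability correction, with every replicate also passing that limit; inconclusive means mean reaches 50% but only one of two replicates passes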;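 further: firefly luciferase signal divided by Alamar Blue viability fluorescence both relative to DMSO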
PAX8 inh HTS: PAX8 transcriptional activity inhibition; RMG-I TPO-luciferase reporter, SteadyGlo, 24 h; inhibition, % at 12.6 µM; 360,000 compounds, 1.2% hits;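 active means mean replicate inhibition at least 60% with every replicate also reaching 60%; inconclusive means only one of the two criteria is met; inactive means mean below 60% and not all replicates reaching 60%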;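 further: luciferase light reporting Pax8 driven TPO promoter activity; plate controls were median of neutral control wells for no effect and mitoxantrone controls for full effect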
PGC1a acetyl inh: PGC1a acetylation modulation, inhibitor mode | U2OS PGC1a acetylation, AlphaScreen anti-acetyl-lysine; with virally co-expressed GCN5 acetyltransferase | inhibition, % at 15.6 µM | 350,000 compounds, 0.17% hits;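 active means every replicate shows inhibition of at least 40%; inconclusive means mean inhibition at least 40% but some replicate below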;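 further: 0% = neutral control wells and 100% = positive control wells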
CFTR F508del cor: correctors of CFTR F508del function in bronchial epithelial cells. AID 720511. activity (quench increase), % at 7.58 µM. 350,000 compounds, 0.36% hits. CFBE cells, YFP halide quenching; stimulated with forskolin plus potentiator P3; % fluorescence drop versus neutral controls;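 active means mean added fluorescence quench of at least 8% versus neutral control, with both replicates also reaching 8%; inconclusive means only one of the mean or replicate conditions met; inactive means mean below 8% and not both replicates reaching 8%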;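 further: cells transiently co-express mutant CFTR-F508del with the halide-sensitive YFP; corrector assay measuring rescue of mutant channel to the surface after 24 h compound exposure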
GSIS activator: primary screen for activators of insulin secretion dependent on glucose, INS-1E cells, GLuc reporter luminescence; AID 743287; activation, % at 16.6 µM; 370,000 compounds, 0.61% hits; INS-1E GLuc reporter insulin secretion, 2-3 h;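 active means lowest replicate activation of at least 40%, so every replicate reaches that level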;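 further: 0% = median of neutral control wells and 100% = median of IBMX positive control wells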
* marks the source's active call; other numbers are inactive results; i = inactive; ? = inconclusive; nt = no result shown; + = active, no number; [ ] = another dose, or the depositor's remark. Compounds with a hit are over-represented: about 2.7% of the library has one in this group of screens.

SMILES | HIV Env fusion | EWS-Fli inh | PAX8 inh HTS | PGC1a acetyl inh | CFTR F508del cor | GSIS activator
C=CC[C@@H](CC(=O)N(CCO)Cc1ccccc1)C(=O)N[C@H](COC(=O)[C@@H](CC=C)Cc1ccc(F)cc1)Cc1c[nH]c2ccccc12 | -9 | 3 | 37 | -13 | -3 | -20
O=C(C[C@H]1C[C@H]2c3cc(NC(=O)NC4CCCC4)ccc3O[C@H]2[C@@H](CO)O1)NCC(F)(F)F | -5[16.7 µM] | -13 | -1 | -1 | 1 | 19
CC(C)OC(=O)c1c(F)c(F)c(N2CCOCC2)c(F)c1F | -33 | nt | nt | 57* | nt | nt
Cn1nc(C2CC2)cc1NC(=O)C1(C)CCN1C(=O)c1ccccc1CCc1ccccc1 (stereo not given) | 64* | 6 | 13 | -22 | -3 | nt
Cc1noc(C)c1S(=O)(=O)Nc1ccc2c(c1)CC(=O)N([C@H](C)CO)C[C@@H](C)[C@@H](CN(C)C(=O)Nc1ccccc1)O2 | -11[16.7 µM] | 1 | nt | 2 | 2 | 15
C[C@@H]1CN([C@@H](C)CO)C(=O)c2cc(NC(=O)Nc3ccccc3)ccc2O[C@@H](C)CCCCO[C@@H]1CN(C)CC1CCCCC1 | -1[16.7 µM] | 10 | 35 | -9 | -4 | 1
COc1cc(OC)cc(-c2cc3ccc(OC)cc3cn2)c1 | i | 16 | -2 | -11 | 10* | -5
Cc1ccccc1S(=O)(=O)N(C)C[C@@H]1OCc2ccccc2-c2c(n(C)c3ccccc23)C(=O)N([C@H](C)CO)C[C@@H]1C | 74* | 5 | -4 | 2 | -6 | -19
CC=Cc1ccc2n(c1=O)C[C@H]1[C@H](CO)[C@@H](C(=O)NCCC)[C@@H]2N1S(=O)(=O)c1cn(C)cn1 (mixture of isomers) | nt | -1 | 0 | -2 | -2 | 6
CN1c2ccc(-c3ccccc3)cc2[C@H]2[C@H](CCN2C(=O)NC2CCCCC2)[C@@H]1CO | 33[16.7 µM] | 4 | 89* | 4 | 3 | -21
CNC(=O)C[C@H]1CC[C@@H]2[C@H](COC[C@@H](O)CN2Cc2ccccc2F)O1 | nt | nt | nt | -2 | -1 | 29
C[C@H]1CN([C@@H](C)CO)C(=O)Cc2cc(NC(=O)C3CC3)ccc2O[C@@H]1CN(C)Cc1ccccc1 | -5[16.7 µM] | -3 | 3 | nt | 1 | 18
Cc1c(C(=O)N2CC3(CC(c4cccc(NC(=O)CC(c5ccccc5)c5ccccc5)c4)=NO3)C[C@@H]2C(N)=O)cc([N+](=O)[O-])cc1[N+](=O)[O-] (stereo not given in full) | 17 | 6 | 65* | nt | -3 | -7
CCOc1ccc(C(=O)Nc2cccc(C(=O)O)c2C)cc1Cl | 60* | 23 | 36 | nt | nt | 22
CC(=O)Nc1ccc(NC(=O)c2ccc(NS(=O)(=O)c3cc(C(C)(C)C)cc(C)c3C)cc2)cc1 | nt | 9 | 68* | nt | -3 | -3
COc1ccc(S(=O)(=O)N(C)C[C@@H]2Oc3ccc(NC(=O)C4CCCCC4)cc3C(=O)N([C@H](C)CO)C[C@H]2C)cc1 | 23[16.7 µM] | -4 | nt | -4 | -2 | -9
CCC[C@@H]1C[C@@]1(CCC)[C@@H](NP(=O)(c1ccccc1)c1ccccc1)c1ccc(C(=O)OC)cc1 | 96* | 21 | 6 | nt | 1 | nt
O=C(NCCc1ccccc1)[C@@H]1[C@@H](CO)[C@@H]2Cn3c(cccc3=O)[C@H]1N2C(=O)C1CCCC1 | nt | 2 | nt | nt | -3 | 15
C[C@@H]1CN([C@@H](C)CO)C(=O)c2cc(C#CCc3ccccc3)cnc2O[C@@H]1CN(C)C(=O)C1CCC1 | -15[16.7 µM] | -3 | -26 | -1 | -2 | 29
O=C(N[C@H]1CC[C@H](CCNS(=O)(=O)c2ccccc2)O[C@H]1CO)c1cccnc1 | -3[16.7 µM] | -3 | 4 | 0 | 2 | -5
CC[C@@H](C)[C@H](CNC)NC[C@@H](Cc1cccc2ccccc12)NCCc1cccc(C(F)(F)F)c1 | ? | 45 | 103* | nt | -2 | +
NC(=S)N/N=C\c1c2ccccc2cc2ccccc12 | -44 | -5 | 9 | nt | 2 | 5
CCOc1ccc(CCn2c(-c3ccco3)nc3ccccc3c2=O)cc1OCC | 62* | nt | nt | nt | nt | nt
COc1ccc(/C=C/C2=NNC(=O)CC2)cc1 | 60* | -54 | -63 | -2 | 2 | 0
COc1ccc(NC(=O)C(Sc2nnc(-c3ccncc3)n2-c2ccccc2C)c2ccccc2)cc1Cl (stereo not given) | nt | -1 | 115* | -2 | 2 | -20
SMILES | HIV Env fusion | EWS-Fli inh | PAX8 inh HTS | PGC1a acetyl inh | CFTR F508del cor | GSIS activator
CCCCC(=NCCc1c(C)[nH]c2ccccc12)C1=C(O)CC(c2ccccc2)CC1=O (stereo not given) | -19 | 51* | 26 | 0 | 8.6* | 5
OCCNc1nc(-c2ccccc2)c2cc(Cl)ccc2n1 | -18 | 8 | -8 | 2 | 1 | 48*
COc1ccc(S(=O)(=O)Nc2ccc3c(c2)CC(=O)N([C@H](C)CO)C[C@@H](C)[C@H](CN(C)Cc2ccc(Cl)c(Cl)c2)O3)cc1 | -6[16.7 µM] | -16 | 2 | 3 | 1 | -4
COc1ccc(NC(=O)C2(C)Cc3c(-c4ccc5c(c4)OCO5)ccnc3O2)cn1 (stereo not given) | 9 | 64* | 22 | -18 | -2 | nt
CC(C)(C)c1ccc(C(=O)Nc2ccc(CN3CCS(=O)(=O)CC3)cc2)cc1 | -2 | -13 | 6 | 6 | 0 | -6
COc1cc(OC)cc(C(=O)OCC(=O)NC(c2ccccc2)c2ccccc2)c1 | nt | 4 | 4 | 3 | 8.2* | 21
CCn1c(SCC(=O)N/N=C/c2ccc(OC)c(OC)c2)nc2ccccc21 | 21 | nt | nt | -9 | nt | 84*
CNC[C@H]1Oc2ccc(NC(=O)Cc3cn(C)c4ccccc34)cc2C(=O)N([C@@H](C)CO)C[C@H]1C | 1[16.7 µM] | -7 | -3 | 15 | -1 | 7
CC1CCCCN1c1ncnc2ccccc12 (stereo not given) | nt | nt | nt | 7 | nt | nt
CCC(O)(CC)C(=O)NN(C(=O)CCl)c1ccccc1 | 61* | 17 | -19 | nt | nt | 17
Cc1ccc(C(=O)NNC(=O)c2ccc(S(=O)(=O)N3CCCCC3)cc2)cc1 | 8 | 6 | 0 | nt | 9.8* | nt
COc1ccc([C@H]2CC(=O)C=C(c3ccc(F)cc3OCc3ccccc3)C2)cc1 | 20 | 14 | 28 | 4 | -1 | 6
COc1ccc(NC(=O)Nc2ccc3c(c2)C(=O)N([C@@H](C)CO)C[C@@H](C)[C@H](CN(C)Cc2ccc(C(=O)O)cc2)O3)cc1 | 2[16.7 µM] | -6 | nt | 0 | 1 | 14
COc1ccc(CNC(=O)CSc2nc3ccc(C)cc3[nH]2)cc1 | -3 | -21 | -25 | 9 | 3 | 4
N#CC1(NC(=O)CN2C(=O)c3ccccc3C2=O)CCCCC1 | nt | -4 | 2 | 3 | -1 | -4
COCCCn1c(=S)[nH]c2sc3c(c2c1=O)CCCC3 | -9 | 8 | -10 | -9 | -2 | -1
